Data published in article PMC5540273 (PLoS ONE, 2017).

Test system: NEK11
Conditions: concentration: 1 μM,replicates: in singlicate; n = 1
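Note: KINOMEscan kinase panel screen.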

Row | Structure (SMILES) | %Inh
1 | O=C(NCCNc1ccnc(NCc2ccc(F)cc2)n1)c1cc2ccccc2s1 [GSK1379944] | 0%
2 | Cl.Cl.NC[C@H](CC1CCCCC1)NC(=O)c1cc(Br)c(-c2ccnc3[nH]ccc23)s1 [GSK1581427] | 0%
3 | Cc1ccc2c(-c3ccncc3)c(-c3ccc(F)cc3)nn2c1.Cl [GW461484] | 21%
4 | CC(C)N1C(=O)Cc2cc(Nc3ncc(C(F)(F)F)c(NCc4cccc(S(C)(=O)=O)c4)n3)ccc21 | 0%
5 | CN(C)CC(O)COc1ccc(Nc2nccc(-c3cnn4nc(N5CCOCC5)ccc34)n2)cc1 (stereo not drawn) [GW767488] | 47%
6 | COc1ccc(C[C@@H](CN)NC(=O)c2cc(Br)c(-c3ccnc4[nH]ccc34)s2)cc1.Cl.Cl [GSK1389063] | 14%
7 | C[C@@H](Oc1cc(-c2cnn(C3CCNCC3)c2)cnc1N)c1c(Cl)ccc(F)c1Cl | 0%
8 | CCN(CC)CCCCNc1ncc2cc(-c3c(Cl)cccc3Cl)c(NC(=O)NC(C)(C)C)nc2n1 | 0%
9 | C[C@H]1Oc2cc(cnc2N)-c2c(nn(C)c2C#N)CN(C)C(=O)c2ccc(F)cc21 | 0%
10 | CCN(CC)CCOc1ccc(Nc2ncc3cc(-c4c(Cl)cccc4Cl)c(=O)n(C)c3n2)cc1 [SB-601273] | 98.5%
11 | Cl.Cl.NC[C@H](Cc1ccc(C(F)(F)F)cc1)NC(=O)c1cc(Br)c(-c2ccnc3[nH]ccc23)s1 [GSK1487252] | 0%
12 | C[C@@H]1CCN(C(=O)CC#N)C[C@@H]1N(C)c1ncnc2[nH]ccc12 | 0%
13 | Cc1n[nH]c2ccc(-c3cc(OC[C@@H](N)Cc4ccccc4)cnc3-c3ccoc3)cc12.O=C(O)C(F)(F)F.O=C(O)C(F)(F)F [GSK507358] | 0%
14 | CN(C)CCOc1ccc(-c2cc(-c3c[nH]nc3-c3ccccn3)ccn2)cc1 [GW835314] | 25%
15 | CCn1c(-c2nonc2N)nc2c(C#CC(C)(C)O)nc(OCCN)cc21.Cl.Cl [GSK902056] | 3%
16 | Nc1nc(Nc2ccccc2)cc(-c2ccc3c(N)n[nH]c3c2)n1 [GSK2225749] | 11%
17 | Cc1ccc(-n2nc(C(C)(C)C)cc2NC(=O)Nc2ccc(OCCN3CCOCC3)c3ccccc23)cc1 [GW839464] | 0%
18 | Cc1cc(C(=O)Nc2ccc(Oc3ccc4nc(NC(=O)C5CC5)cn4n3)cc2)nn1-c1ccccc1 | 0%
19 | O=C(NCCCN1CCOC1=O)c1cnc(NCc2cc(Cl)ccc2Cl)nc1NC1CCCC1 | 0%
20 | CC(C)Nc1cc(-c2ccc3c(N)n[nH]c3c2)nc(N)n1 [GSK2221681] | 0%
21 | CNC(=O)c1ccccc1Sc1ccc2c(/C=C/c3ccccn3)n[nH]c2c1 | 0%
22 | NC(=O)c1cc(-c2ccccc2)cc2c(C3CCNCC3)c[nH]c12 [GSK301362] | 0%
23 | Cl.Cl.Nc1nc(-c2ccc3c(N)n[nH]c3c2)cc(N2CCCC(NC(=O)c3ccccc3)C2)n1 (stereo not drawn) [GSK2286775] | 0%
24 | Cl.Oc1cc(-c2nc(-c3ccccc3)[nH]c2-c2ccncc2)ccc1Cl [SB-386023] | 18%
25 | Cc1cc2cn[nH]c2cc1-c1cccc2c(N)c(C(N)=O)nnc12 | 27%
26 | Cc1occc1-c1nc(N)c(OC[C@@H](N)Cc2c[nH]c3ccccc23)cc1-c1cc2c(C)n[nH]c2cn1 [GSK1660450] | 0%
27 | C=CC(=O)Nc1cc2c(Nc3ccc(F)c(Cl)c3)ncnc2cc1OCCCN1CCOCC1 [GW781483] | 0%

Test system: NEK1
Conditions: concentration: 1 μM,replicates: in singlicate; n = 1

Row | Structure (SMILES) | %Inh
28 | O=C(NCCNc1ccnc(NCc2ccc(F)cc2)n1)c1cc2ccccc2s1 [GSK1379944] | 0%
29 | Cl.Cl.NC[C@H](CC1CCCCC1)NC(=O)c1cc(Br)c(-c2ccnc3[nH]ccc23)s1 [GSK1581427] | 37%
30 | Cc1ccc2c(-c3ccncc3)c(-c3ccc(F)cc3)nn2c1.Cl [GW461484] | 0%
31 | CC(C)N1C(=O)Cc2cc(Nc3ncc(C(F)(F)F)c(NCc4cccc(S(C)(=O)=O)c4)n3)ccc21 | 0%
32 | CN(C)CC(O)COc1ccc(Nc2nccc(-c3cnn4nc(N5CCOCC5)ccc34)n2)cc1 (stereo not drawn) [GW767488] | 44%
33 | COc1ccc(C[C@@H](CN)NC(=O)c2cc(Br)c(-c3ccnc4[nH]ccc34)s2)cc1.Cl.Cl [GSK1389063] | 0%
34 | C[C@@H](Oc1cc(-c2cnn(C3CCNCC3)c2)cnc1N)c1c(Cl)ccc(F)c1Cl | 0%
35 | CCN(CC)CCCCNc1ncc2cc(-c3c(Cl)cccc3Cl)c(NC(=O)NC(C)(C)C)nc2n1 | 43%
36 | C[C@H]1Oc2cc(cnc2N)-c2c(nn(C)c2C#N)CN(C)C(=O)c2ccc(F)cc21 | 0%
37 | CCN(CC)CCOc1ccc(Nc2ncc3cc(-c4c(Cl)cccc4Cl)c(=O)n(C)c3n2)cc1 [SB-601273] | 34%
38 | Cl.Cl.NC[C@H](Cc1ccc(C(F)(F)F)cc1)NC(=O)c1cc(Br)c(-c2ccnc3[nH]ccc23)s1 [GSK1487252] | 15%
39 | C[C@@H]1CCN(C(=O)CC#N)C[C@@H]1N(C)c1ncnc2[nH]ccc12 | 0%
40 | Cc1n[nH]c2ccc(-c3cc(OC[C@@H](N)Cc4ccccc4)cnc3-c3ccoc3)cc12.O=C(O)C(F)(F)F.O=C(O)C(F)(F)F [GSK507358] | 1%
41 | CN(C)CCOc1ccc(-c2cc(-c3c[nH]nc3-c3ccccn3)ccn2)cc1 [GW835314] | 0%
42 | CCn1c(-c2nonc2N)nc2c(C#CC(C)(C)O)nc(OCCN)cc21.Cl.Cl [GSK902056] | 0%
43 | Nc1nc(Nc2ccccc2)cc(-c2ccc3c(N)n[nH]c3c2)n1 [GSK2225749] | 0%
44 | Cc1ccc(-n2nc(C(C)(C)C)cc2NC(=O)Nc2ccc(OCCN3CCOCC3)c3ccccc23)cc1 [GW839464] | 2%
45 | Cc1cc(C(=O)Nc2ccc(Oc3ccc4nc(NC(=O)C5CC5)cn4n3)cc2)nn1-c1ccccc1 | 1%
46 | O=C(NCCCN1CCOC1=O)c1cnc(NCc2cc(Cl)ccc2Cl)nc1NC1CCCC1 | 0%
47 | CC(C)Nc1cc(-c2ccc3c(N)n[nH]c3c2)nc(N)n1 [GSK2221681] | 0%
48 | CNC(=O)c1ccccc1Sc1ccc2c(/C=C/c3ccccn3)n[nH]c2c1 | 0%
49 | NC(=O)c1cc(-c2ccccc2)cc2c(C3CCNCC3)c[nH]c12 [GSK301362] | 0%
50 | Cl.Cl.Nc1nc(-c2ccc3c(N)n[nH]c3c2)cc(N2CCCC(NC(=O)c3ccccc3)C2)n1 (stereo not drawn) [GSK2286775] | 7%
51 | Cl.Oc1cc(-c2nc(-c3ccccc3)[nH]c2-c2ccncc2)ccc1Cl [SB-386023] | 0%
52 | Cc1cc2cn[nH]c2cc1-c1cccc2c(N)c(C(N)=O)nnc12 | 0%
53 | Cc1occc1-c1nc(N)c(OC[C@@H](N)Cc2c[nH]c3ccccc23)cc1-c1cc2c(C)n[nH]c2cn1 [GSK1660450] | 46%
54 | C=CC(=O)Nc1cc2c(Nc3ccc(F)c(Cl)c3)ncnc2cc1OCCCN1CCOCC1 [GW781483] | 0%
